Eya2 phos inh: qHTS Assay for Inhibitors of the Phosphatase Activity of Eya2; recombinant Eya2, OMFP fluorescence dephosphorylation (OMFP is methylfluorescein phosphate); Potency, µM (top dose mostly 76.9 µM), for the others: at the highest dose activity, negative = inhibition, hits mostly inhibitors; 330,000 tested, 0.006% active; AID 488837, 2010; also: potency is read from the fitted curve at half-maximal effect
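Eya2 (0.2 uM) preincubated 10 min at ambient with compound, then OMFP substrate added at 50 uM; 10 min reaction in 50 mM HEPES pH 7.5, 50 mM NaCl, 5 uM MgCl2, 0.05% BSA, 1 mM DTT. Fluorescence read at Ex 485/Em 525 nm.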
PI4K2A inh: qHTS for small molecular inhibitors of PI4K2A. purified PI4K2A, ADP-Glo luminescence, 1 h; hits give low values. activity change, negative = inhibition, % at 76.9 µM. 420,000 tested, 0.13% active; in the data active = activity change below about -50%; inconclusive = mostly about -30% to -49%;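 also: -100% = wells without enzyme as full effect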
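In this quantitative HTS, ADP production by PI4K2A was quantified luminescently after 1 h at ambient temperature; 100 microM adenosine served as plate-quality control.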
Six1-Eya2 inh: qHTS Assay for Inhibitors of the Six1/Eya2 Interaction; 360,000 tested, 0.56% active; AlphaScreen GST-Six1/His-Eya2 binding, biochemical; hits give low values; activity change, % (test concentration not listed); Homeobox protein SIX1 (Homo sapiens) + Protein phosphatase EYA2 (Homo sapiens), …; in the data active = activity change below about -65%; inconclusive = mostly about -30% to -63%
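Compounds are tested against tagged Six1 and Eya2 proteins bridged by glutathione donor and nickel acceptor beads; after a one-hour incubation at 37 °C without light, AlphaScreen emission is recorded.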
USP2a block: qHTS Assay for Inhibitors of Ubiquitin-specific Protease USP2a Using CHOP2 as the Reporter; Ubiquitin carboxyl-terminal hydrolase 2 (Homo sapiens), O75604; USP2 core, Ub-CHOP2 coupled fluorogenic reporter, 485/531; Potency, µM (titrated, usually from 38.3 µM), without a hit: top-dose activity change, negative = inhibition, actives largely listed as inhibitors; 330,000 tested, 0.01% active;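 also: potency is read from the fitted curve at half-maximal effect; plate controls were DMSO wells for no effect and full inhibition by NEM control for full effect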
Target sequence (O75604 whole entry, looked up): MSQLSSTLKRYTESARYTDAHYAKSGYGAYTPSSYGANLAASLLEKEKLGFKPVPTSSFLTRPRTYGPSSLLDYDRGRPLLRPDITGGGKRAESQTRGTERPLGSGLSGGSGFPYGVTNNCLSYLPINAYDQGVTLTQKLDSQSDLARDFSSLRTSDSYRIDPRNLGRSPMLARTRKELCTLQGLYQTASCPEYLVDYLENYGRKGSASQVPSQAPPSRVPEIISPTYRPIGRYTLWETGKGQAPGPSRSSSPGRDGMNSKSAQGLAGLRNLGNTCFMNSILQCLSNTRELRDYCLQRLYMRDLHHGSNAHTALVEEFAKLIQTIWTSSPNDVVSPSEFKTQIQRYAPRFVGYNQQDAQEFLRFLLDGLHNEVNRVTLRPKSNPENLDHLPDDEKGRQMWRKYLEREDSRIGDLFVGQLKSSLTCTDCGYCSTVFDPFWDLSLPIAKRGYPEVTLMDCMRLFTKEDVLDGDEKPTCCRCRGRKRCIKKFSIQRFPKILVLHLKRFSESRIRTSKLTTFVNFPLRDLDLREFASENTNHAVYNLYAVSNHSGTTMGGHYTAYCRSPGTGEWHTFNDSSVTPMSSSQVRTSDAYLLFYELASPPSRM
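Cell-free coupled assay: 10nM USP2 core preincubated 30min RT with compound in Tris-HCl pH 8.0/CaCl2/CHAPS buffer, then 25nM Ub-CHOP2 and 25nM reporter substrate; fluorescence (Ex 485/Em 531) read after 60min RT, normalized to NEM inhibition, concentration-response curves fitted.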
CtBP-E1A blk: qHTS Assay for Inhibitors of the CtBP/E1A Interaction | CtBP / adenovirus E1A interaction (AlphaScreen) | AlphaScreen GST-E1A/His-CtBP binding, 1536-well; hits give low values | activity change, % (no concentration beside the values) | 340,000 tested, 0.49% active | AID 651724, 2012; in the data active = activity change below about -65%; inconclusive = mostly about -30% to -63%
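Steps: dispense buffer (Tris pH 8.0, NaCl 300 mM, TCEP 1 mM, BSA, Tween 20); add 5X protein mix (GST-E1A, His-CtBP, 125 nM each); pin 23 nL compound; 2 h at 37 °C, dark; add 5X beads (50 ug/mL); 1 h; read.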
RGS4 inhibitor: Inhibitors of Regulator of G Protein Signaling (RGS) 4: qHTS | Regulator of G-protein signaling 4 (Homo sapiens), P49798 | Transcreener GDP fluorescence polarization, RGS4-accelerated GTP hydrolysis | Potency, µM (series often up to 114 µM), for the others: at the top dose activity change, negative = inhibition, hits mostly inhibitors | 390,000 tested, 0.039% active | AID 504845, 2011; also: potency is read from the fitted curve at half-maximal effect; nearly all actives have a fitted effect of over 75% in size
Target sequence (P49798 whole entry, looked up): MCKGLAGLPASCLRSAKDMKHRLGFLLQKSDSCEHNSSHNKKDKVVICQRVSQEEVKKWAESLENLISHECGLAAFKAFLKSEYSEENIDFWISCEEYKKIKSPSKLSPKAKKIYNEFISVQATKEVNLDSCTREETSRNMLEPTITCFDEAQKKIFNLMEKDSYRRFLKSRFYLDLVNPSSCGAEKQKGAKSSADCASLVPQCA
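MLSMR compounds (23 nl, pin-transferred) preincubated 10 min at room temperature with a 500nM (2x) first reagent, then RGS4 at 900nM (2x) plus Transcreener GDP mix added; fluorescence polarization (620/688 nm) read before and after 90 min at 30 °C.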
Numbers without * were called inactive; ! = not active in a repeat; [ ] = remark or other dose. In the library only some 0.72% were active in any assay of this set; here they are far more common. Unless noted, calls follow the shape of the dose curve; as a rule, active = well fitted curve in the direction sought with a large enough effect; inconclusive = small, poorly fitted or top-dose-only effect, or another doubt; inactive = no such curve, though single readings can be large; an effect the other way counts as inactive or inconclusive. Unless noted, % is scaled to controls: 0 for no effect and ±100 for the full control effect.

What do the screens show for `COc1ccc(OC)c(-c2c3cc(O)c(=O)cc-3oc3cc(O)c(O)cc23)c1`?
Eya2 phos inh: inconclusive; PI4K2A inh: -50.9*; Six1-Eya2 inh: inconclusive; USP2a block: inconclusive; CtBP-E1A blk: -25.5; RGS4 inhibitor: inconclusive

Results for C/C(=N\NC(=O)c1nnn(-c2nonc2N)c1CN(C)c1ccccc1)c1ccccn1 ?
Eya2 phos inh: -4.5%; PI4K2A inh: -5.5; Six1-Eya2 inh: -91.0*; USP2a block: -5.0%; RGS4 inhibitor: -10.3%

How did O=C(CNC(=O)c1ccco1)Nc1ccc(F)cc1 do in these assays?
Eya2 phos inh: 10.1%; PI4K2A inh: 3.1; Six1-Eya2 inh: 1.7; USP2a block: 3.1%; CtBP-E1A blk: -96.3*; RGS4 inhibitor: -51.7%

What do the screens show for `N#Cc1c(N2CCN(c3ccc(F)cc3)CC2)nc(N)c2c(N)nc3c(c12)CC(=O)N3C1CC1`?
Eya2 phos inh: 0.2%; PI4K2A inh: -2.4; Six1-Eya2 inh: -81.8*; USP2a block: 1.4%; CtBP-E1A blk: -78.1*; RGS4 inhibitor: -36.0%

How did Oc1ccccc1C=NNC(=S)NN=Cc1ccccc1O do in these assays?
PI4K2A inh: 5.0; Six1-Eya2 inh: -80.6*; CtBP-E1A blk: -94.9*; RGS4 inhibitor: -29.4%

Results for Cc1cc(=O)[nH]c2nnc(SCC(=O)Nc3cc(C(F)(F)F)ccc3Cl)n12 ?
PI4K2A inh: -58.1*; RGS4 inhibitor: -33.1%

How did Cc1ccccc1NCc1ccc(O)c2ncccc12 do in these assays?
Eya2 phos inh: -8.6%; PI4K2A inh: 5.6; Six1-Eya2 inh: -90.7*; USP2a block: 3.9%; CtBP-E1A blk: -94.7*; RGS4 inhibitor: -46.1%

What do the screens show for `Cc1ccc(C2(C)NC(=O)N(CC(=O)Nc3nc(-c4ccccn4)cs3)C2=O)cc1` (stereo unspecified)?
Eya2 phos inh: -3.3%; PI4K2A inh: -21.2; Six1-Eya2 inh: -91.6*; USP2a block: 0.1%; CtBP-E1A blk: inconclusive; RGS4 inhibitor: inconclusive

Results for COc1cccc(N=Nc2c(N)[nH]n3c(=O)c4c(nc23)CCCC4)c1 ?
Eya2 phos inh: 6.6%; PI4K2A inh: 5.6; Six1-Eya2 inh: -71.2*; USP2a block: 0.3%; CtBP-E1A blk: -15.9; RGS4 inhibitor: -35.6%

Results for O=C(CSc1cccc2cccnc12)N/N=C/c1ccncc1 ?
Eya2 phos inh: -9.0%; PI4K2A inh: 0.6; Six1-Eya2 inh: -19.8; USP2a block: 4.4%; RGS4 inhibitor: -8.0%[56.9 µM]

Results for O=C(C[n+]1ccccc1)N/N=C/c1ccccc1F ?
Eya2 phos inh: 6.9%; PI4K2A inh: 3.8; Six1-Eya2 inh: 0.5; USP2a block: 1.9%; CtBP-E1A blk: inconclusive; RGS4 inhibitor: inconclusive

How did CC(C)(C)c1ccc(-c2nnc3n2N=C(c2ccc4ccccc4c2)CS3)cc1 do in these assays?
PI4K2A inh: 0.3

Results for O=C(COc1cccc2cccnc12)N/N=C/c1ccccc1O ?
Eya2 phos inh: -5.4%; PI4K2A inh: 1.0; Six1-Eya2 inh: -17.6; USP2a block: -1.2%; CtBP-E1A blk: -24.9; RGS4 inhibitor: -47.2%

How did Cc1ccc(Cl)cc1NC(=O)c1oc2ccc(S(=O)(=O)N3CCC4(CC3)OCCO4)cc2c1C do in these assays?
PI4K2A inh: 0.1; RGS4 inhibitor: 11.6%

What do the screens show for `O=[N+]([O-])c1ccc(N/N=C2\CC3CC=CC23)c([N+](=O)[O-])c1` (stereo unspecified)?
Eya2 phos inh: 15.6%; PI4K2A inh: 3.5; Six1-Eya2 inh: -69.1*; USP2a block: 3.0%; CtBP-E1A blk: -16.1; RGS4 inhibitor: -3.1%

How did CCOC(=O)Cc1nnc(Nc2ccc(C)cc2)c2ccccc12 do in these assays?
Eya2 phos inh: -5.3%; PI4K2A inh: -75.4*; Six1-Eya2 inh: 9.6; USP2a block: -1.9%; CtBP-E1A blk: 0.5; RGS4 inhibitor: 10.1%

Results for COc1ccc(-n2c(=O)c3c(c4cc(OC)ccc4n3C)n(CC(=O)NCC3CCCO3)c2=O)cc1 (stereo unspecified) ?
PI4K2A inh: -2.9; RGS4 inhibitor: 21.7%

Results for O=c1cc(-c2ccccc2)[nH]n1-c1nc2ccccc2[nH]1 ?
Eya2 phos inh: 20.0%; PI4K2A inh: -23.8; Six1-Eya2 inh: -81.0*; USP2a block: -24.4%; CtBP-E1A blk: -77.2*; RGS4 inhibitor: -16.1%

How did Cc1ccc(C(=O)Nc2nc(-c3ccccn3)cs2)o1 do in these assays?
Eya2 phos inh: inconclusive; PI4K2A inh: -13.9; Six1-Eya2 inh: -92.8*; USP2a block: -2.1%; CtBP-E1A blk: inconclusive; RGS4 inhibitor: -34.0%

What do the screens show for `COc1cc2c(C#N)c(N3CCCC3)nc(N)c2c(N)n1`?
Eya2 phos inh: 2.4%; PI4K2A inh: -55.4*!; Six1-Eya2 inh: -22.2; USP2a block: 0.9%; CtBP-E1A blk: -73.2*!; RGS4 inhibitor: inconclusive

How did OCc1ccnc2c(O)cccc12 do in these assays?
Eya2 phos inh: -10.7%; PI4K2A inh: inconclusive; Six1-Eya2 inh: -89.2*; USP2a block: 0.5%; CtBP-E1A blk: -92.2*; RGS4 inhibitor: -3.0%

Results for CCOc1ccc(N2CC(c3nc4ccccc4n3CCCOc3ccccc3)CC2=O)cc1 (stereo unspecified) ?
PI4K2A inh: 1.7; RGS4 inhibitor: 4.7%

How did COc1cc2[nH]c(=S)nc(NC3CCCC3)c2cc1OC do in these assays?
Eya2 phos inh: -11.9%; USP2a block: 13.0%

What do the screens show for `CC(=NNC(=S)Nc1cccc(Cl)c1)c1ccccn1`?
PI4K2A inh: 4.9; Six1-Eya2 inh: -90.8*; CtBP-E1A blk: -95.7*; RGS4 inhibitor: -22.3%

What do the screens show for `CSc1nnc(C)c(/C=C/Nc2ccc(C)cc2)n1`?
Eya2 phos inh: 0.1%; PI4K2A inh: -8.2; Six1-Eya2 inh: -13.8; USP2a block: 3.7%; CtBP-E1A blk: -66.6*; RGS4 inhibitor: -41.7%

What do the screens show for `O=c1c(Cl)c(O)c2cccc3c4ccccc4n1c23`?
Eya2 phos inh: -37.0%; PI4K2A inh: -8.1; Six1-Eya2 inh: inconclusive; USP2a block: -1.7%; CtBP-E1A blk: -9.4; RGS4 inhibitor: inconclusive

What do the screens show for `NC(=S)N/N=C/c1c[nH]c2ccccc12`?
Eya2 phos inh: -2.1%; PI4K2A inh: -2.7; Six1-Eya2 inh: -11.1; USP2a block: 9.1%; CtBP-E1A blk: 2.3; RGS4 inhibitor: -28.2%

Bioassay records as filed in PubChem BioAssay.
